Results as given in the supplement of paper PMC8728848.
The full list was thinned out, with the strongest signals kept by preference.

What was measured:
Test in all cases: glycan array binding signal (z-score within array); higher = stronger binding
Details in all cases: glycan notation: IUPAC condensed, linker removed
[1] = target: Fuc(a1-2)Gal
Method in brief: (§1)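 From the Consortium for Functional Glycomics database, 3228 arrays were curated, keeping only those whose protein sequence was available. Binding is given as a within-array Z-score averaged across arrays sharing a protein sequence and across linkers. Negative Z-scores can be read as non-binding.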

[2] = target: Fuc(a1-2)Gal(b1-4)GlcNAc(b1-3)Gal(b1-4)GlcNAc
Method in brief: as §1

[3] = target: Fuc(a1-2)Gal(b1-4)GlcNAc6S
Method in brief: as §1

[4] = target: Fuc(a1-2)GlcNAc
Method in brief: as §1

[5] = target: Fuc(a1-2)[Gal(a1-3)]Gal(b1-4)[Fuc(a1-3)]GlcNAc
Method in brief: as §1

[6] = target: Fuc(a1-2)[GalNAc(a1-3)]Gal(b1-4)[Fuc(a1-3)]GlcNAc
Method in brief: as §1

[7] = target: Fuc(a1-3)[Gal3S(b1-4)]GlcNAc6S
Method in brief: as §1

[8] = target: Gal(a1-4)Gal(b1-4)Gal
Method in brief: as §1

[9] = target: Gal(b1-3)Gal
Method in brief: as §1

[10] = target: Gal(b1-3)GalNAc(b1-3)Gal(b1-4)GlcNAc
Method in brief: as §1

[11] = target: Gal(b1-3)[Neu5Ac(b2-6)]GlcNAc
Method in brief: as §1

[12] = target: Gal(b1-4)Glc
Method in brief: as §1

[13] = target: Gal(b1-4)Glc6S
Method in brief: as §1

[14] = target: Gal(b1-4)GlcNAc(b1-6)[Gal(b1-3)]GalNAc
Method in brief: as §1

[15] = target: Gal3S(b1-4)GlcNAc6S
Method in brief: as §1

[16] = target: Gal3S6S(b1-4)GlcNAc
Method in brief: as §1

[17] = target: Gal3S6S(b1-4)GlcNAc6S
Method in brief: as §1

[18] = target: GalNAc(a1-3)Gal
Method in brief: as §1

[19] = target: Glc(b1-6)Glc
Method in brief: as §1

[20] = target: Man(a1-2)Man(a1-3)Man
Method in brief: as §1

[21] = target: Neu5Ac(a2-3)Gal(b1-3)[Fuc(a1-4)]GlcNAc(b1-3)Gal(b1-4)[Fuc(a1-3)]GlcNAc
Method in brief: as §1

[22] = target: Neu5Ac(a2-3)Gal(b1-4)GlcNAc6S
Method in brief: as §1

[23] = target: Neu5Ac(a2-3)Gal(b1-4)[Fuc(a1-3)]GlcNAc(b1-3)Gal(b1-4)[Fuc(a1-3)]GlcNAc(b1-3)Gal(b1-4)[Fuc(a1-3)]GlcNAc
Method in brief: as §1

[24] = target: Neu5Ac(a2-6)Gal(b1-4)Glc
Method in brief: as §1

[25] = target: Neu5Ac(a2-8)Neu5Ac(a2-8)Neu5Ac(a2-3)[GalNAc(b1-4)]Gal(b1-4)Glc
Method in brief: as §1

[26] = target: Neu5Ac(b2-6)Gal(b1-4)GlcNAc
Method in brief: as §1

[27] = target: Fuc(a1-2)Gal(b1-3)GlcNAc(b1-3)Gal(b1-4)Glc
Method in brief: as §1

[28] = target: Fuc(a1-2)Gal6S(b1-4)GlcNAc
Method in brief: as §1

[29] = target: Fuc(a1-3)[Gal(b1-4)]GlcNAc(b1-2)Man(a1-3)[Fuc(a1-3)[Gal(b1-4)]GlcNAc(b1-2)Man(a1-6)]Man(b1-4)GlcNAc(b1-4)GlcNAc
Method in brief: as §1

[30] = target: Fuc(a1-3)[Gal(b1-4)]GlcNAc(b1-2)Man(a1-6)[Gal(b1-4)GlcNAc(b1-2)Man(a1-3)]Man(b1-4)GlcNAc(b1-4)GlcNAc
Method in brief: as §1

[31] = target: Fuc(a1-3)[GalNAc(b1-4)]GlcNAc
Method in brief: as §1

[32] = target: Fuc(b1-3)GlcNAc
Method in brief: as §1

[33] = target: Gal(a1-3)GalNAc
Method in brief: as §1

[34] = target: Gal(b1-3)GlcNAc(b1-3)Gal(b1-4)Glc
Method in brief: as §1

[35] = target: Gal(b1-3)GlcNAc(b1-3)Gal(b1-4)GlcNAc
Method in brief: as §1

[36] = target: Gal(b1-3)[Neu5Ac(a2-6)]GlcNAc(b1-6)Gal(b1-4)Glc
Method in brief: as §1

[37] = target: Gal(b1-4)GlcNAc(b1-3)[Gal(b1-4)GlcNAc(b1-6)]GalNAc
Method in brief: as §1

[38] = target: Gal(b1-4)GlcNAc(b1-6)GalNAc
Method in brief: as §1

[39] = target: Gal6S(b1-4)Glc6S
Method in brief: as §1

[40] = target: Gal6S(b1-4)GlcNAc6S
Method in brief: as §1

[41] = target: GlcNAc(a1-6)Gal(b1-4)GlcNAc
Method in brief: as §1

[42] = target: GlcNAc(b1-3)[GlcNAc(b1-6)]GlcNAc(b1-4)GlcNAc
Method in brief: as §1

[43] = target: Man(a1-2)Man(a1-2)Man(a1-3)[Man(a1-2)Man(a1-3)[Man(a1-2)Man(a1-6)]Man(a1-6)]Man(b1-4)GlcNAc(b1-4)GlcNAc
Method in brief: as §1

[44] = target: Man(a1-2)Man(a1-2)Man(a1-6)[Man(a1-3)]Man
Method in brief: as §1

[45] = target: Man(a1-2)Man(a1-3)[Man(a1-2)Man(a1-6)]Man
Method in brief: as §1

[46] = target: Man(a1-2)Man(a1-3)[Man(a1-3)[Man(a1-6)]Man(a1-6)]Man(b1-4)GlcNAc(b1-4)GlcNAc
Method in brief: as §1

[47] = target: Neu5Ac(a2-3)Gal(b1-3)GalNAc(b1-4)[Neu5Ac(a2-3)]Gal(b1-4)Glc
Method in brief: as §1

[48] = target: Neu5Ac(a2-3)Gal(b1-3)GlcNAc
Method in brief: as §1

[49] = target: Neu5Ac(a2-3)Gal(b1-4)GlcNAc
Method in brief: as §1

[50] = target: Fuc(a1-2)Gal(b1-3)GalNAc(b1-3)Gal(b1-4)Glc
Method in brief: as §1

[51] = target: Gal(b1-3)GalNAc(b1-3)Gal(b1-4)Glc
Method in brief: as §1

[52] = target: Gal(b1-3)GalNAc(b1-4)Gal(b1-4)Glc
Method in brief: as §1

[53] = target: Gal(b1-4)GlcNAc
Method in brief: as §1

[54] = target: Gal(b1-4)GlcNAc(b1-3)Gal(b1-4)Glc
Method in brief: as §1

[55] = target: Gal(b1-4)GlcNAc(b1-3)Gal(b1-4)GlcNAc(b1-3)Gal(b1-4)GlcNAc
Method in brief: as §1

[56] = target: GalNAc(b1-4)GlcNAc
Method in brief: as §1

[57] = target: GlcNAc(a1-3)Gal(b1-4)GlcNAc
Method in brief: as §1

[58] = target: GlcNAc(b1-3)Gal
Method in brief: as §1

[59] = target: GlcNAc(b1-3)Gal(b1-3)GalNAc
Method in brief: as §1

[60] = target: GlcNAc(b1-6)Gal(b1-4)GlcNAc
Method in brief: as §1

[61] = target: Man(a1-2)Man(a1-2)Man(a1-3)Man
Method in brief: as §1

[62] = target: Neu5Gc(a2-3)Gal(b1-4)GlcNAc
Method in brief: as §1

B1: FBG3 (Homo sapiens), Q9H4M3 (protein)
chain: MAVGNINELPENILLELFTHVPARQLLLNCRLVCSLWRDLIDLVTLWKRKCLREGFITEDWDQPVADWKIFYFLRSLHRNLLHNPCAEEGFEFWSLDVNGGDEWKVEDLSRDQRKEFPNDQVKKYFVTSYYTCLKSQVVDLKAEGYWEELMDTTRPDIEVKDWFAARPDCGSKYQLCVQLLSSAHAPLGTFQPDPATIQQKSDAKWREVSHTFSNYPPGVRYIWFQHGGVDTHYWAGWYGPRVTNSSITIGPPLP
- glycan array binding signal (z-score) [1]: 0.149
- glycan array binding signal (z-score) [2]: -0.582
- glycan array binding signal (z-score) [3]: 0.121
- glycan array binding signal (z-score) [4]: -0.096
- glycan array binding signal (z-score) [5]: 0.034
- glycan array binding signal (z-score) [6]: 0.422
- glycan array binding signal (z-score) [7]: 1.94
- glycan array binding signal (z-score) [8]: -0.387
- glycan array binding signal (z-score) [9]: -0.052
- glycan array binding signal (z-score) [10]: -0.569
- glycan array binding signal (z-score) [11]: -0.544
- glycan array binding signal (z-score) [12]: 0.009
- glycan array binding signal (z-score) [13]: 0.065
- glycan array binding signal (z-score) [14]: -0.478
- glycan array binding signal (z-score) [15]: 2.99
- glycan array binding signal (z-score) [16]: 1.73
- glycan array binding signal (z-score) [17]: 7.93
- glycan array binding signal (z-score) [18]: -0.033
- glycan array binding signal (z-score) [19]: 1.71
- glycan array binding signal (z-score) [20]: -0.171
- glycan array binding signal (z-score) [21]: 0.235
- glycan array binding signal (z-score) [22]: -0.064
- glycan array binding signal (z-score) [23]: -0.514
- glycan array binding signal (z-score) [24]: -0.34
- glycan array binding signal (z-score) [25]: 0.271
- glycan array binding signal (z-score) [26]: -0.75

B2: NcCVNHO (Neurospora crassa), Q7S6U4 (protein)
chain: MSFHVTAEDARIEVRDNRTILFARLRREDGEWNDASYELDQIIGNNDGHFQWGGQNFTETAEDIRFHPKEGAAEQPILRARLRDCNGEFHDRDVNLTEIVENVNGEFQAKF
- glycan array binding signal (z-score) [1]: -0.209
- glycan array binding signal (z-score) [27]: 5.47
- glycan array binding signal (z-score) [28]: -0.185
- glycan array binding signal (z-score) [29]: -0.194
- glycan array binding signal (z-score) [30]: -0.185
- glycan array binding signal (z-score) [31]: -0.254
- glycan array binding signal (z-score) [32]: -0.209
- glycan array binding signal (z-score) [33]: -0.225
- glycan array binding signal (z-score) [34]: 4.71
- glycan array binding signal (z-score) [35]: -0.264
- glycan array binding signal (z-score) [36]: 4.11
- glycan array binding signal (z-score) [37]: -0.246
- glycan array binding signal (z-score) [38]: -0.228
- glycan array binding signal (z-score) [14]: -0.196
- glycan array binding signal (z-score) [39]: -0.209
- glycan array binding signal (z-score) [40]: -0.172
- glycan array binding signal (z-score) [41]: -0.245
- glycan array binding signal (z-score) [42]: -0.297
- glycan array binding signal (z-score) [43]: 8.87
- glycan array binding signal (z-score) [44]: 4.66
- glycan array binding signal (z-score) [45]: 4.86
- glycan array binding signal (z-score) [46]: 0.23
- glycan array binding signal (z-score) [47]: -0.244
- glycan array binding signal (z-score) [48]: -0.217
- glycan array binding signal (z-score) [49]: -0.24
- glycan array binding signal (z-score) [25]: -0.24

B3: TbCVNHOa (Tuber borchii), Q5MK11 (protein)
chain: GSHIGPYMSYADSSRNAVLTNGGRTLRAECRNADGNWVTSELDLDTCIGNPNGFLGWGMQNFSHSSEDIKLEEGGRKLTCRPKTVDGGFRERQGIDLNRIQNVNGRLVFQ
- glycan array binding signal (z-score) [1]: -0.262
- glycan array binding signal (z-score) [50]: 3.46
- glycan array binding signal (z-score) [51]: 5.6
- glycan array binding signal (z-score) [52]: -0.271
- glycan array binding signal (z-score) [12]: -0.264
- glycan array binding signal (z-score) [53]: -0.238
- glycan array binding signal (z-score) [54]: 2.73
- glycan array binding signal (z-score) [55]: -0.058
- glycan array binding signal (z-score) [56]: -0.239
- glycan array binding signal (z-score) [57]: -0.293
- glycan array binding signal (z-score) [41]: -0.292
- glycan array binding signal (z-score) [58]: -0.283
- glycan array binding signal (z-score) [59]: -0.222
- glycan array binding signal (z-score) [60]: -0.247
- glycan array binding signal (z-score) [61]: 3.86
- glycan array binding signal (z-score) [62]: -0.209
